# Peg3 imprint = qHTS Assay for Compounds that Induce Erasure of Genomic Imprints; mouse ES Peg3-LacZ reporter, beta-gal luminescence, 40 h; 110,000 tested, 0.02% active; Potency, µM (highest dose often 60.7 µM), for inactives: top-dose activity change, positive = activation, hits mostly activators
#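 Readout: BetaGlo luminescence (5 min, room temp) for LacZ from the normally silent maternal Peg3 allele in female Peg3LacZ-Neo ES cells. Cells 300/well, 40 h, 37C, 5% CO2. Data normalized per plate to negative controls.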
# p53ts 39C kill = qHTS Screen for Compounds that Selectively Target Cancer Cells with p53 Mutations: Cytotoxicity of p53ts Cells at the Nonpermissive Temperature; H1299-p53A138V viability at 39C, ATP luminescence, 24 h; Potency, µM (top dose mostly 46.1 µM), inactives show at the highest dose activity change, negative = cell killing, usual class: cytotoxic; 130,000 tested, 1.5% active; AID 902, 2007; note: % is set by controls: 0 for no effect and ±100 for the full control effect; nearly all actives have a fitted effect of over 55% in size
# p53ts 32C tox = qHTS Screen for Compounds that Selectively Target Cancer Cells with p53 Mutations: Cytotoxicity of p53ts Cells at the Permissive Temperature; H1299-p53A138V at 32C, ATP luminescence viability, 24 h; Potency, µM (highest dose often 46.1 µM), for the others: at the top dose activity change, negative = cytotoxicity, usual class: cytotoxic; 130,000 tested, 0.93% active;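 note: 0% = DMSO and -100% = full killing by reference compound; nearly all actives have a fitted effect of over 55% in size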
#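 Cells: H1299 p53ts (A138V), 600/well, pre-incubated 16–30 h at 37C. Cpd up to 46 uM, 24 h, 32C. Readout: ATPlite luminescence, 20 min RT. Normalization: DMSO vs tamoxifen 100 uM. AC50 by Hill equation.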
# IkB sig inh = IkB Signaling. Potency, µM (top dose mostly 57.1 µM), for the others: at the top dose IkBa stabilization activation. AID 445, 2006. ABC-DLBCL IkBa-CBG/CBR dual luciferase ratio, 4 h; response scale: scaled: untreated 0%, proteasome inhibitor 100%. 110,000 tested, 0.04% active; active = well fitted curve in the direction sought with a large enough effect in the signal ratio, not every such curve was filed as active; inconclusive = small, poorly fitted or top-dose-only effect, or a change in a side signal; the % refers to the signal ratio;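 note: the direction sought is a rising ratio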
#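 Luminescence ratio of IκBα-fused green versus native red beetle luciferase in OCI-Ly3 cells, 4 h post-doxycycline with compound; red signal alone, scaled from basal (0%) to zero light (-100%), flagged nonspecific or cytotoxic effects.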
# An asterisk follows results filed as active; ? = inconclusive; . = no result given; [ ] = dose if it differs, or a comment. A selection: hits, their analogues and other compounds. The true share with any hit is near 1.8%. Unless noted, calls come from the whole dose curve; as a rule, active = well fitted curve in the direction sought with a large enough effect; inconclusive = small, poorly fitted or top-dose-only effect, or another doubt; inactive = no such curve, though single readings can be large; an effect the other way counts as inactive or inconclusive. Potency is the fitted concentration of half-maximal effect.
SMILES,Peg3 imprint,p53ts 39C kill,p53ts 32C tox,IkB sig inh
COc1cccc(NC(=O)c2ccc(CN3CCOCC3)cc2)c1,-74.6%,10µM*,12.6µM*,?
Cc1ccccc1CCNC(=O)c1ccc2c(c1)nc1n2CCCCC1,-4.4%[10.9 µM],1µM*,1.58µM*,?
Cc1cc(C)c2sc(N3CCN(C(=O)C4CC4)CC3)nc2c1,-13.7%[10.9 µM],7.94µM*,?,-5.0%
O=c1cc(-c2ccccc2)oc2cc(O)c(O)c(O)c12,-16.0%,0.631µM*,?,1.3%
COc1cccc(-c2nc(SCc3ccc(C)cc3)n3[nH]c(=O)cc3n2)c1,?,12.6µM*,-1.4%,-2.5%
O=C(O)CC1CCCc2ccccc2C1O (stereo not drawn),8.6%,.,.,.
Cc1cc(N2CCN(C)CC2)nc2ccc(NC(=O)Nc3ccc(F)cc3)cc12,-10.3%[10.9 µM],?,-12.7%,?
O=C(Nc1cc(Cl)cc(Cl)c1)c1ccc(F)c(S(=O)(=O)NC2CCCCC2)c1,14.9%[10.9 µM],25.1µM*,?,?
CCc1noc(-c2ccc(NCc3ccccc3)c([N+](=O)[O-])c2)n1,-10.0%[10.9 µM],5.1%,2.2%,0.3%
CC(C)=CCC/C(C)=C/CO/N=C1/C[C@@H](O)[C@@H](O)[C@@H]2[C@@H]3C(=O)N(Cc4ccccc4)C(=O)[C@H]3CC[C@H]12,.,7.0%[9.22 µM],0.3%[9.22 µM],.
COc1ccc(CNS(=O)(=O)c2cc(C(=O)Nc3cc(Cl)cc(Cl)c3)ccc2F)cc1,-6.4%[10.9 µM],?,3.3%,?
c1ccc(CNc2nc3ccccc3[nH]2)cc1,-65.3%,?,10µM*,-0.8%
Fc1ccc(F)c(Nc2c3c(nc4ccc(Cl)cc24)CCC3)c1,-7.3%[10.9 µM],-7.1%,-13.5%,?
CCN(CC)CCCNC(=O)c1ccc2c(c1)N(Cc1c(F)cccc1Cl)C(=O)c1ccccc1S2,-7.7%[10.9 µM],12.6µM*,-7.7%,?
Nc1nc(-c2ccc3c(c2)OCCO3)cs1,-12.8%,?,?,-1.2%
CC1(C)CC(=O)c2sc(NC(=O)c3cccs3)nc2C1,.,1.58µM*,1.58µM*,.
CCC(C)C(=O)N1CCc2cc(-c3csc(N)n3)ccc21 (stereo not drawn),-24.7%,12.6µM*,10µM*,-1.5%
CCC(Sc1nnc2c(n1)[nH]c1ccccc12)C(=O)Nc1nnc(C(C)C)s1 (stereo not drawn),23.4%[10.9 µM],10µM*,?,8.4%
Cc1cc(C)c(NC(=O)Cn2nnc3sc4c(c3c2=O)CCC(C(C)(C)C)C4)c(C)c1 (stereo not drawn),-10.7%[10.9 µM],12.6µM*,?,-0.3%
Cc1cccc(CS(=O)(=O)c2ncc(Cl)c(C(=O)NCc3ccccc3)n2)c1,-27.5%[10.9 µM],5.01µM*,25.1µM*,?
CC1(C)CC(=O)c2sc(NC(=O)CN3CCCCC3)nc2C1,23.2%,7.6%,5.8%,0.9%
O=C(Nc1ccc2c(c1)OCO2)c1cccc(F)c1,-86.6%,-26.9%,?,4.3%
COc1cccc(C(=O)Nc2ccc(NC(=O)C(C)(C)C)cn2)c1,-82.7%,3.16µM*,3.98µM*,1.6%
CC(C(=O)NCc1cccc(Br)c1)n1ncn2cccc2c1=O (stereo not drawn),-22.3%[10.9 µM],12.6µM*,?,?
Cc1ccc(NC(=O)Cn2c(=O)n(-c3ccc(C)cc3)c(=O)c3ccc(C(=O)NCc4ccccc4Cl)cc32)cc1,-25.4%[10.9 µM],1.26µM*,6.31µM*,?
SMILES,Peg3 imprint,p53ts 39C kill,p53ts 32C tox,IkB sig inh
Nc1cc(C(=O)O)c(O)c(S(=O)(=O)O)c1,-2.7%,12.5%,7.1%[1.84 µM],1.9%
CCCCN(CCCC)S(=O)(=O)c1ccc(C(=O)Nc2nnc(CSC)o2)cc1,-23.8%,15.8µM*,-20.0%,-0.3%
Cc1cc(Nc2ccccc2)nc(-c2ccccc2O)n1,-20.5%,0.2%,-12.0%,-0.4%
Oc1ccccc1-c1nc(-c2cccs2)c(-c2cccs2)[nH]1,-11.6%[10.9 µM],25.1µM*,?,?
COC(=O)c1ccc(NC(=O)c2cccc(OC)c2)cc1,-86.4%,?,12.6µM*,?
O=C(COc1ccc2c(c1)CCC2)N1CCc2ccccc21,-34.8%,?,12.6µM*,?
COc1cccc(N2CCN(S(=O)(=O)c3cn(C)c(C)n3)CC2)c1,4.7%[10.9 µM],-11.2%,-6.8%,?
Nn1c(-c2cccs2)nc2sc3c(c2c1=O)CCCC3,-53.6%,?,10µM*,?
COc1cccc2oc(SC)cc(=O)c12,-94.7%[97.3 µM],.,.,.
Brc1ccc(-c2nc(-c3ccncc3)no2)o1,-26.7%,0.2%,-5.9%,-1.0%
CC(=O)Oc1ccc2c(c1)CCC1C2CC[C@]2(C)C(OC(C)=O)CCC12 (stereo partly drawn),-20.1%,25.1µM*,?,.
Cc1c(-c2ccc(Br)cc2)c(=O)oc2ccc(OC(=O)N3CCOCC3)cc12,-7.1%[10.9 µM],-20.1%,2.1%,-2.3%
CCCN1CCN(CCCNC(=O)C2CCCN(c3nc4ccc(OCC)cc4s3)C2)CC1 (stereo not drawn),-22.2%,?,?,?
COc1ccc(/C=C/C(=O)c2ccc(O)cc2O)cc1OC,5.8%,72.6%,?,.
O=C(Cn1c(SCC(=O)Nc2ccc(F)cc2)nc2ccccc21)NCc1ccccc1Cl,-4.4%[10.9 µM],?,-14.9%,?
CCOC(=O)c1nc(S(C)(=O)=O)ncc1N1CCOCC1,2.8%,8.7%,-5.5%,-1.6%
CCn1cc(C(=O)N2CCN(c3cccc(Cl)c3)CC2)c(=O)c2cc(S(=O)(=O)N3CCC(C)CC3)ccc21,9.7%[10.9 µM],1.4%,12.5%,?
Cc1nnc(SCCn2c(N3CCCC(C)C3)nc3c2c(=O)n(C)c(=O)n3C)s1 (stereo not drawn),-93.1%,6.31µM*,5.01µM*,2.5%
O=C1c2[nH]nc(-c3ccc(Br)cc3)c2C(c2cccc(O)c2)N1c1ccc(Cl)cc1 (stereo not drawn),3.1%[10.9 µM],15.8µM*,?,?
COC(=O)C(Cc1ccccc1)NC(=O)C(N)CC(=O)O (stereo not drawn),1.5%,-14.1%,-1.0%,.
Cc1cc2nc(-c3ccc(NC(=O)c4ccccc4F)cc3)oc2cc1C,-10.3%[10.9 µM],-2.2%,-5.0%,-0.7%
COc1cccc(NC(=O)c2oc3ccccc3c2NC(=O)c2cc3ccccc3o2)c1,-12.8%[10.9 µM],?,-11.6%,?
COc1ccc2c(c1)Cc1sc(NC(=O)c3cccc(Cl)c3)nc1-2,11.1%[10.9 µM],25.1µM*,?,-1.9%
N#Cc1cnc(Nc2nc3ccccc3o2)nc1-c1ccccc1,-8.1%,5.8%,5.8%,-5.6%
O=C(NCc1ccccc1)c1ccc(Cc2nc3ccccc3[nH]2)cc1,.,-9.7%,-5.2%,.
O=c1cc(-c2ccccc2)oc2c(O)c(O)ccc12,-35.7%,12.6µM*,?,.
O=S(=O)(NCCO)c1cccc2cccnc12,2.3%,2.9%,6.4%,2.5%
NC(=NCc1ccc(Cl)c(Cl)c1)NC(=O)c1nc(Cl)c(N)nc1N,-12.3%,12.6µM*,12.6µM*,-16.1%
COCc1nnc(NC(=O)c2cccs2)s1,-22.0%,-9.1%,-15.0%,4.0%
